An excerpt weighted towards active compounds, which were near 2.1% of everything screened.
TDP43 rescue – TDP-43 toxicity inhibition in yeast; TDP-43 expressing yeast growth rescue, BacTiter-Glo, 24 h; Potency, µM (highest dose often 46.1 µM), usual class: activators; hit rate 1.8% among 410,000; AID 652104; also: nearly all actives have a fitted effect of over 50% in size
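Yeast expressing TDP-43 (pregrown in raffinose, seeded at OD600=0.02 in galactose medium) exposed to compounds 24 hr at 30 deg C. Growth read by BacTiter-Glo luminescence; rescue of toxicity appears as increased signal.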
aSyn rescue – alpha-synuclein toxicity inhibition in yeast; Yeast expressing alpha-synuclein, growth rescue, BacTiter-Glo, 24 h; Potency, µM (series often up to 46.1 µM), usual class: activators; hit rate 0.14% among 370,000; AID 652106; also: nearly all actives have a fitted effect of over 65% in size
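Readout is rescue of growth in alpha-synuclein-expressing yeast, so inhibitors of toxicity appear as activators. Growth after 24 hr at 30 deg C in galactose medium is quantified by luminescence.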
Abeta rescue – compounds reversing amyloid beta toxicity in yeast. yeast expressing A-beta42, growth rescue, OD600, 48 h; response scale: 0% DMSO, 100% iron-clioquinol control. Potency, µM (series often up to 46.1 µM), most hits filed as activators. hit rate 0.063% among 410,000; also: nearly all actives have a fitted effect of over 55% in size
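Yeast A-beta toxicity model in growth medium with pinned compounds, 48 h at 30 C; growth read as absorbance at 600 nm. Normalized to FeCl3/clioquinol equimolar mix (positive) and DMSO (negative).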
FUS yeast rescue – rescues growth of FUS-expressing yeast; S. cerevisiae FUS-expressing, growth rescue, OD600, 24 h; Potency, µM (top dose mostly 76.6 µM), usual class: activators; hit rate 0.24% among 390,000; AID 1347120; also: nearly all actives have a fitted effect of over 55% in size
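Galactose (2%) drives FUS expression in yeast precultured in raffinose; seeding density OD 0.005. Test compounds incubated 24hr at 30C and 99% humidity before absorbance at 600 nm was measured.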
Of the large screens only hits and unclear results are named; the others gave an inactive call. Calls follow the shape of the dose curve; as a rule, active = well fitted curve in the direction sought with a large enough effect; inconclusive = small, poorly fitted or top-dose-only effect, or another doubt; inactive = no such curve, though single readings can be large; an effect the other way counts as inactive or inconclusive.

Oc1ccccc1C1C=C(c2ccc3c(c2)OCO3)NC(c2cccc(Cl)c2)N1 (stereo not drawn)	aSyn rescue 4.47µM (no result: TDP43 rescue, Abeta rescue, FUS yeast rescue)
COc1cnn(-c2ccc(C)cc2)c(=O)c1Br	TDP43 rescue inconclusive
Cc1ccc(NC(=O)C2CCN(S(=O)(=O)c3c(C)noc3C)CC2)c(C)c1	none (no result: aSyn rescue)
CCc1ccccc1N1C(=O)N(Cc2cc(=O)n3ccccc3n2)c2ccccc2S1(=O)=O	TDP43 rescue 11µM, FUS yeast rescue 32µM (no result: aSyn rescue)
CC1(Cc2cccc(C(F)(F)F)c2)C(=O)Nc2c(Cl)cccc21 (stereo not drawn)	aSyn rescue 22µM
COCCCn1c(SCC(=O)Nc2ccc(OC)cc2)nc2c(sc3ccccc32)c1=O	none (no result: aSyn rescue)
CC(C)CSc1ncccc1-c1nc2ccccc2[nH]1	none (no result: TDP43 rescue, aSyn rescue, Abeta rescue)
Cc1onc(-c2ccccc2)c1-c1ccnn1C(=O)NC(C)C	TDP43 rescue 11µM
Cc1cccc(NC(c2ccc(O)cc2)c2ccc3ccc(C)nc3c2O)n1 (stereo not drawn)	FUS yeast rescue 15.8µM
Cc1nn(Cc2ccc(F)cc2)c(C)c1NC(=O)c1cnn2c1NC(c1ccccc1)CC2C(F)(F)F (stereo not drawn)	FUS yeast rescue inconclusive
Nc1nc2cc(Cl)c(Br)cc2o1	TDP43 rescue 20µM (no result: FUS yeast rescue)
O=c1[nH][nH]c2c1C(c1ccc(F)cc1)OC(CCc1ccccc1)C2 (stereo not drawn)	TDP43 rescue 20µM
Cc1ccccc1Nc1nnc(SCC(=O)Nc2ccccc2[N+](=O)[O-])s1	TDP43 rescue 16µM
N=c1ccn2c(n1)OC1C(O)[C@@H](CO)O[C@H]12 (stereo partly drawn)	none (no result: TDP43 rescue, Abeta rescue, FUS yeast rescue)
NC(=O)c1ccccc1N/C=C/C(=O)c1ccc(F)cc1	TDP43 rescue inconclusive
Cc1ccc2ccc3cc(C(=O)Nc4ccc(C)c(F)c4)nc3c2[nH]1	TDP43 rescue 4µM
O=C(c1cccc([N+](=O)[O-])c1)N1CCN(c2ccc(Cl)cc2)CC1	TDP43 rescue inconclusive (no result: FUS yeast rescue)
COc1ccc(-c2n[nH]c(C)c2-c2cnn(-c3ccccc3)c2)c(O)c1	TDP43 rescue 22µM, FUS yeast rescue inconclusive
CCOC(=O)Nc1cccc(Nc2ccccc2)c1	TDP43 rescue 14µM
Cc1ccc(NCc2ccc([N+](=O)[O-])s2)cc1	TDP43 rescue 11µM
COC(=O)c1ccc(COc2ccc(CNCc3ccc(Cl)cc3)cc2)cc1	none
COc1ccc(OC(=O)c2c(C)nn(-c3ccccc3)c2C)cc1	TDP43 rescue 22.4µM
C[C@@H]1CC2[C@@H]3CC[C@H]4CC(=O)CC[C@]4(C)C3=CC[C@]2(C)[C@@]1(O)C(=O)CO (stereo partly drawn)	TDP43 rescue 10µM
O=C(NCc1ccc(Cl)cc1)c1ccc2c(c1)N(Cc1ccccc1F)C(=O)c1ccccc1S2=O (stereo not drawn)	FUS yeast rescue 28.2µM (no result: aSyn rescue)
CC1CC(C)CN(C(=O)C(NS(=O)(=O)c2ccc(Br)s2)c2ccccc2)C1 (stereo not drawn)	TDP43 rescue 14.1µM
CCSc1nc(-c2ccc(OC)cc2)cc(-c2ccccc2)c1C#N	none
Cc1cc(C)n2nc(CNS(=O)(=O)c3ccc(CC(C)C)cc3)nc2n1	none
Cc1ccccc1NS(=O)(=O)c1ccc2[nH]cc(C(=O)NCCc3ccccc3)c(=O)c2c1	none (no result: aSyn rescue)
Cc1cc(C)nc(NC(N)=NCCc2c[nH]c3ccccc23)n1	none
Cc1ccc(CCNC(=O)Cn2ncc3c([nH]c4ccc(C)cc43)c2=O)cc1	none (no result: aSyn rescue)
Cc1cc(N/N=C/c2ccc(O)c(C)c2O)nc(-c2ccccc2O)n1	TDP43 rescue 10µM
CCOCC(=O)Nc1nc2ccc(OCC)cc2s1	none
CCCCNc1c(-c2ccc(OC)c(SC3CCCCC3)c2)nc2cnccn12	FUS yeast rescue 32µM
Cc1ccc(C(=O)/C=C/c2ccc3ncccc3c2)cc1	TDP43 rescue 13µM
Cc1ccc2c(c1C)NC(=O)CC2c1ccc(Cl)cc1Cl (stereo not drawn)	TDP43 rescue 35µM (no result: aSyn rescue)
COC(=O)c1ccccc1NC(=S)NC(=O)C1CC1	none
Cc1ccc(-n2c3c(cc(-c4nc(-c5ccc(Cl)cc5)cs4)c2=O)C(=O)CC(C)(C)C3)cc1C	none (no result: aSyn rescue)
CC1(Cc2ccc(Cl)cc2)C(=O)Nc2ccc(-c3ccc(F)c(Cl)c3)cc21 (stereo not drawn)	none
CCc1ccc(N2C(=O)Cc3c2nc(N)c(C#N)c3N)cc1	FUS yeast rescue 25µM
CCCCCSc1nc2c(c(=O)[nH]c(=O)n2C)n1CC	TDP43 rescue 12.6µM
COc1ccc([C@H]2CC(=O)C=C(c3ccc(SC)cc3)C2)cc1	none
O=C(/C=C/c1ccc(Cl)cc1)Nc1ccccc1N1CCOCC1	none
CCCCCCNC(=O)C1CSCCS(=O)(=O)N1Cc1ccc(OC)cc1 (stereo not drawn)	none (no result: TDP43 rescue, aSyn rescue, Abeta rescue)
Cc1nn(-c2ccc(Cl)c(Cl)c2Cl)c(=O)c2ccccc12	TDP43 rescue 16µM
Cc1ccnc(NC(=O)Cc2ccc(-c3ccccc3)cc2)c1	TDP43 rescue 14µM
CCc1cccc(C)c1NC(=O)C(CC)Sc1nncn2c1cc1occc12 (stereo not drawn)	TDP43 rescue 14µM (no result: aSyn rescue)
COc1ccccc1NC(=O)CCSc1nnc(-c2ccco2)o1	none
CCN(CC)C(=O)c1cccc(-c2csc(C(O)c3cccc(OC)c3)n2)c1 (stereo not drawn)	none
CC1(C)CC(=O)c2c(O)cc(OCC(=O)NCCc3ccc(S(N)(=O)=O)cc3)cc2O1	none
Cc1c(C(=O)N2CCN(S(=O)(=O)c3cc(F)ccc3F)CC2)oc2ccccc12	TDP43 rescue 14.1µM
O=Nc1c(O)n(Cc2ccc(Cl)c(Cl)c2)c2ccccc12	aSyn rescue 13µM
COC(=O)c1ccc(NC(=O)CC2C(=O)N(c3ccccc3)C(=O)N2C2CCCC2)cc1 (stereo not drawn)	none (no result: aSyn rescue)
O=C(c1ccc(CS(=O)(=O)c2c(Cl)cccc2Cl)o1)N1CCCC1	none
Cc1noc(/C=C/c2ccccc2F)c1S(=O)(=O)N1CCC(C(=O)N2CCOc3ccccc32)CC1	TDP43 rescue inconclusive (no result: aSyn rescue)
O=C1CN(C(=O)C2CCC(=O)N(CCc3ccc(Cl)cc3)C2)CCN1 (stereo not drawn)	none
COC(=O)[C@@]12C[C@@H](CC(=O)N3CCCC3)C(=O)N(Cc3cccc4ccccc34)C1=CCC(C)(C)C2	FUS yeast rescue inconclusive
CCOc1ccc2nc(N3C(=O)C(O)=C(C(=O)c4ccco4)C3c3ccco3)sc2c1 (stereo not drawn)	none
CC1CCN(C(=O)Cn2nnc(-c3ccc(C(C)C)cc3)n2)CC1	none
COc1ccc(-c2cn[nH]c2-c2ccc(OC)cc2O)cc1	TDP43 rescue 25µM, aSyn rescue 22µM, Abeta rescue inconclusive
CCOC(=O)Nc1cccc(C(=O)O)c1	none
COc1ccc(-c2coc3c(C(=O)NC4CCCCC4)cccc23)c(C)c1	none
CCOC(=O)C1=C(N)N2C(=O)C(C)SC2=C(C(=O)OC)C1c1cccc(OC)c1 (stereo not drawn)	TDP43 rescue 20µM
COc1ccccc1Oc1ncnc2sccc12	TDP43 rescue inconclusive
CC(=O)Nc1ccc(NC(=S)NC(=O)/C=C/c2ccco2)cc1	FUS yeast rescue inconclusive
